Test results: PubChem BioAssay (NCATS)
Results filed as inconclusive are left out. The source made the active and inactive calls. Unless noted, calls come from the whole dose curve; as a rule, active = well fitted curve in the direction sought with a large enough effect; inconclusive = small, poorly fitted or top-dose-only effect, or another doubt; inactive = no such curve, though single readings can be large; an effect the other way counts as inactive or inconclusive.

Columns and labels:
[1] = qHTS Assay for Identification of Small Molecule Agonists for NFkB Signaling Pathway. (AID 624478); note: 0% is about no effect
Summary of the method: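 NFkB-bla ME-180 cells (beta-lactamase reporter under NFkB response element) were plated overnight, treated with compound plus TNF alpha at 10 pM final (its EC50) for 5 hrs at 37 C, then loaded with LiveBLAzer substrate for 2 hrs.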

[2] = Cell Proliferation Assay against the TMD8 Cell Line (AID 651645); conditions: TMD8 DLBCL cell line proliferation/viability; at 46.1 µM (top of the series);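 note: cells exposed to compound for 48 h before reading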
Summary of the method: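 TMD8 cells, 500/well in RPMI with 5% FBS, dosed immediately and grown 48 h at 37 C, 5% CO2. CellTiter-Glo luminescence normalised to DMSO 100% and 9.2 uM bortezomib (final) 0%.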

[3] = Cell Proliferation Assay against the HBL1 Cell Line (AID 651646); conditions: HBL1 DLBCL cells; at 46.1 µM (top of the series);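 note: cells exposed to compound for 48 h before reading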
Summary of the method: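 Luminescent ATP read-out (CellTiter-Glo) after 48 h compound exposure of HBL1 cells at 37 °C; percent activity was scaled between DMSO as 100% and 9.2 uM bortezomib (final) as 0%.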

[4] = Cell Proliferation Assay against the TMD8 Cell Line (Caspase readout at 16 hrs) (AID 651712); note: potency is the fitted concentration of half-maximal effect
Summary of the method: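 Apoptotic response of TMD8 cells was judged from caspase 3/7 activation following a 16 hour compound incubation at 37 °C. Luminescent signal was converted to percent activity, with DMSO set as 0% and 9.2 uM final bortezomib as 100%.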

[5] = Cell Proliferation Assay against the TMD8 Cell Line (Caspase readout at 8 hrs) (AID 651713); note: potency is the fitted concentration of half-maximal effect
Summary of the method: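 TMD8 cells (500/well) in phenol red-free RPMI with 5% FBS were treated with compounds for 8 h at 37C, 5% CO2. Caspase-Glo 3/7 luminescence was read after 15 min at room temperature and normalised to DMSO (0%) and 9.2 uM bortezomib (100%).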

[6] = qHTS Assay for Identification of Small Molecule Antagonists for NFkB Signaling Pathway. (AID 624479; calls by dose curve;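 note: pathway stimulated with TNF alpha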; note: potency is the fitted concentration of half-maximal effect)
[7] = qHTS assay for small molecule agonists of the antioxidant response element (ARE) signaling pathway (AID 651741; active = well fitted activation curve with a large enough effect in the signal ratio; the % refers to the signal ratio; note: potency is the fitted concentration of half-maximal effect); conditions: HepG2 ARE-bla reporter, beta-lactamase FRET ratio, 16 h
Summary of the method: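 Seeding 2,000 ARE-bla HepG2 cells per well preceded a 5 h incubation at 37 C/5% CO2 and a 16 h compound exposure at 37 C. Beta-lactamase reporter activity was then quantified by fluorescence after 2 h with LiveBLAzer B/G FRET substrate.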

[8] = qHTS assay for small molecule activators of the p53 signaling pathway (AID 651743; active = well fitted activation curve with a large enough effect in the signal ratio, not every such curve was filed as active; the % refers to the signal ratio; note: % of control where 0% means no effect); conditions: HCT-116 p53RE-bla, beta-lactamase FRET ratio, 16 h; stronger effect = higher value
Summary of the method: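 Screen for p53 pathway agonists uses stably transfected p53RE-bla HCT-116 cells, 4,000 per well, treated 16 h at 37 C with compounds in DMSO.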

Structure (SMILES): CC(=O)OCC(=O)[C@@]1(O)[C@H](C)C[C@H]2[C@@H]3C=C(C)C4=Cc5c(cnn5-c5ccccc5)C[C@]4(C)[C@@H]3[C@@H](O)C[C@@]21C
- outcome [1]: inactive
- viability (% of control) [2]: 3.02%
- viability, percent of control [3]: 2.93%
- Potency [4]: 20.9 µM (active)
- Potency [5]: inactive

Structure (SMILES): CCC(=C(c1ccccc1)c1ccc(OCCN(C)C)cc1)c1ccccc1
- Potency [6]: 21.1 µM (active)
- viability, percent of control [3]: -1.5%
- Potency [5]: 33.2 µM (active)

Structure (SMILES): CNc1nccc(-c2cccnc2Oc2cc(C(=O)Nc3cccc(C(F)(F)F)c3)ccc2C)n1
- outcome [1]: inactive
- Potency [6]: 13.3 µM (active)
- viability (% of control) [2]: 6.17%
- viability, percent of control [3]: 25.3%
- Potency [5]: inactive

Structure (SMILES): CC(C)(C)c1cc(NC(=O)Nc2ccc(-c3cn4c(n3)sc3cc(OCCN5CCOCC5)ccc34)cc2)no1
- outcome [1]: inactive
- Potency [6]: 13.3 µM (active)
- viability, percent of control [3]: 30.7%
- Potency [4]: inactive
- Potency [5]: inactive

Structure (SMILES): c1cc(-c2cnn3cc(-c4ccc(OCCN5CCCCC5)cc4)cnc23)ccn1
- outcome [1]: inactive
- viability, percent of control [3]: 8.17%

Structure (SMILES): O=C(O)CCCc1c[nH]c2ccccc12
- Potency [7]: 61.1 µM (active)
- activation [8]: -6.63% (inactive)

Structure (SMILES): COc1cc2c(Oc3ccc4[nH]c(C)cc4c3F)ncnc2cc1OCCCN1CCCC1
- outcome [1]: inactive
- viability (% of control) [2]: 1.51%
- viability, percent of control [3]: 1.27%

Structure (SMILES): CC(=O)c1c(C)c2cnc(Nc3ccc(N4CCNCC4)cn3)nc2n(C2CCCC2)c1=O
- outcome [1]: inactive
- Potency [6]: 16.8 µM (active)
- viability, percent of control [3]: 1.52%
- Potency [4]: 18.7 µM (active)
- Potency [5]: 33.2 µM (active)

Structure (SMILES): CC(=O)Nc1sc2c(c1-c1nc3ccccc3s1)CNC2
- outcome [1]: inactive
- viability (% of control) [2]: 4.93%
- viability, percent of control [3]: 22.5%
- Potency [5]: 33.2 µM (active)

Structure (SMILES): CC1(O)CC(c2nc(-c3ccc4ccc(-c5ccccc5)nc4c3)c3c(N)nccn23)C1 (stereo not given)
- outcome [1]: inactive
- viability (% of control) [2]: 2.23%
- viability, percent of control [3]: 43%
- Potency [4]: 26.4 µM (active)
- Potency [5]: inactive

Structure (SMILES): C[C@@H](Oc1cc(-n2cnc3ccc(CN4CCN(C)CC4)cc32)sc1C(N)=O)c1ccccc1C(F)(F)F
- outcome [1]: inactive
- Potency [6]: inactive
- viability (% of control) [2]: 2.56%
- viability, percent of control [3]: 3.16%
- Potency [5]: 23.5 µM (active)

Structure (SMILES): Cn1cncc1[C@@](N)(c1ccc(Cl)cc1)c1ccc2c(c1)c(-c1cccc(Cl)c1)cc(=O)n2C
- outcome [1]: inactive
- viability, percent of control [3]: 1.3%

Structure (SMILES): Fc1cc(-c2cccc3ncc(-c4cnn(C5CCNCC5)c4)nc23)cc(F)c1CN1CCOCC1
- outcome [1]: inactive
- viability (% of control) [2]: 1.53%
- viability, percent of control [3]: 2.06%

Structure (SMILES): CN(C)CCCN=c1c2ccccc2n(C)c2[nH]c(=O)n(C)c(=O)c12
- outcome [1]: inactive
- viability (% of control) [2]: 1.93%
- viability, percent of control [3]: 32.9%
- Potency [4]: 20.9 µM (active)
- Potency [5]: 26.4 µM (active)

Structure (SMILES): Cc1ccc(C(N)=O)cc1Nc1nccc(-c2cn(C(C)C)c3cnccc23)n1
- outcome [1]: inactive
- Potency [6]: 0.421 µM (active)
- viability (% of control) [2]: 5.31%
- viability, percent of control [3]: 14.4%
- Potency [4]: 2.64 µM (active)
- Potency [5]: 14.8 µM (active)

Structure (SMILES): CC(=O)SC[C@@H](C)C(=O)N1CCC[C@H]1C(=O)N[C@@H](Cc1ccccc1)C(=O)O
- outcome [1]: inactive
- Potency [6]: 8.41 µM (active)
- viability (% of control) [2]: 104%
- viability, percent of control [3]: 97.5%
- Potency [4]: inactive
- Potency [5]: inactive

Structure (SMILES): Cc1cc(Nc2cc(N3CCN(C)CC3)nc(Sc3ccc(NC(=O)C4CC4)cc3)n2)n[nH]1
- outcome [1]: inactive
- viability (% of control) [2]: 19.5%
- viability, percent of control [3]: 27.1%
- Potency [5]: inactive

Structure (SMILES): COc1cc(=C2C=c3ccccc3=N2)[nH]c1=Cc1[nH]c(C)cc1C
- Potency [6]: inactive
- viability, percent of control [3]: 26%
- Potency [5]: inactive

Structure (SMILES): Cc1cnc(Nc2ccc(F)cc2Cl)nc1-c1c[nH]c(C(=O)N[C@H](CO)c2cccc(Cl)c2)c1
- outcome [1]: inactive
- viability (% of control) [2]: -0.93%
- viability, percent of control [3]: 0.107%

Structure (SMILES): Cc1cn2c(-c3cn[nH]c3)cnc2c(Nc2ccc(C(=O)N3CCNCC3)cc2F)n1
- outcome [1]: inactive
- viability (% of control) [2]: 35.7%
- viability, percent of control [3]: 85.6%

Structure (SMILES): CCN(CC)CCCCNc1ncc2cc(-c3cc(OC)cc(OC)c3)c(NC(=O)NC(C)(C)C)nc2n1
- outcome [1]: inactive
- viability (% of control) [2]: 3%
- viability, percent of control [3]: 7.6%
- Potency [4]: inactive
- Potency [5]: 26.4 µM (active)

Structure (SMILES): C1=CCOCc2cc(ccc2OCCN2CCCC2)Nc2nccc(n2)-c2cccc(c2)OCC1
- outcome [1]: inactive
- viability (% of control) [2]: 61.1%

Structure (SMILES): Cc1cc(Nc2cc(N3CCN(C)CC3)nc(C=Cc3ccccc3)n2)n[nH]1
- outcome [1]: inactive
- viability, percent of control [3]: 3.87%
- Potency [5]: inactive

Structure (SMILES): CC[C@H](CO)Nc1nc(NCc2ccccc2)c2ncn(C(C)C)c2n1
- outcome [1]: inactive
- viability (% of control) [2]: 7.77%
- viability, percent of control [3]: 55%
- Potency [4]: 0.935 µM (active)

Structure (SMILES): C=CC(=O)Nc1cccc(Oc2nc(Nc3ccc(N4CCN(C)CC4)cc3OC)ncc2Cl)c1
- outcome [1]: inactive
- Potency [6]: inactive
- viability, percent of control [3]: 2.13%
- Potency [5]: 7.43 µM (active)

Structure (SMILES): CC(C)=CCCC(C)=CCCC(C)=CCSc1ccccc1C(=O)O
- viability (% of control) [2]: 100%
- viability, percent of control [3]: 85.3%
- Potency [4]: inactive
- Potency [5]: inactive

Structure (SMILES): N#CCNC(=O)c1ccc(-c2ccnc(Nc3ccc(N4CCOCC4)cc3)n2)cc1
- outcome [1]: inactive
- Potency [6]: 0.668 µM (active)
- viability, percent of control [3]: 25.4%
- Potency [4]: 5.26 µM (active)

Structure (SMILES): Cc1cc(Nc2cc(NC(=O)c3c(Cl)cccc3Cl)ccn2)nc(N)n1
- outcome [1]: inactive
- Potency [6]: 0.266 µM (active)
- viability, percent of control [3]: 31.3%
- Potency [4]: 18.7 µM (active)
- Potency [5]: 29.6 µM (active)
